Source: the OligoGym collection

molecular target: CCL13; assay: pooled miR-30 sensor sort-seq; sequence = guide strand; conditions: shRNA
Further: reference of the scale not given here.

For TCTGAAGATGACAGCCTTCTGG, which sensor-assay potency score (higher = more potent) is on record?
The sensor-assay potency score (higher = more potent) was -0.807.

With AAGGAGATCTTCTTACTGCTAA as the sequence, how does the sensor-assay potency score (higher = more potent) read?
The sensor-assay potency score (higher = more potent) was -0.229.

How did the sensor-assay potency score (higher = more potent) turn out when TATAATTCTGGACCCACTTCTC was run?
Its sensor-assay potency score (higher = more potent) is -0.771.

molecular target: CCL23; assay: as above; conditions: shRNA

With TTGGAGCACTCGCTGTTCGTTT as the sequence, how does the sensor-assay potency score (higher = more potent) read?
The sensor-assay potency score (higher = more potent) was -0.72.

How did the sensor-assay potency score (higher = more potent) turn out when TGAACTTGCTTATCACTGGGGT was run?
The sensor-assay potency score (higher = more potent) was 0.574.

For AGTAGCATGGAATCTGTCCAGA, which sensor-assay potency score (higher = more potent) is on record?
Its sensor-assay potency score (higher = more potent) is -1.79.

How did the sensor-assay potency score (higher = more potent) turn out when TCTGCATCTTTTGTGACCCGGG was run?
Its sensor-assay potency score (higher = more potent) is -0.271.

Which sensor-assay potency score (higher = more potent) does the source give for TAGTAGCATGGAATCTGTCCAG here?
Its sensor-assay potency score (higher = more potent) is -0.782.

With TTCAAAGTAACTCTCCAGGAGT as the sequence, how does the sensor-assay potency score (higher = more potent) read?
Its sensor-assay potency score (higher = more potent) is -0.524.

With TGAACTCTGTCTCTGCATCTTT as the sequence, how does the sensor-assay potency score (higher = more potent) read?
The sensor-assay potency score (higher = more potent) was -0.137.

For TTTGACATCATGAACTCTGTCT, which sensor-assay potency score (higher = more potent) is on record?
Its sensor-assay potency score (higher = more potent) is 0.483.

With TCCAAGGGCAGTAACAAGCATG as the sequence, how does the sensor-assay potency score (higher = more potent) read?
The sensor-assay potency score (higher = more potent) was -1.61.

For TCTCACGCAAACCTGAACTTGC, which sensor-assay potency score (higher = more potent) is on record?
Its sensor-assay potency score (higher = more potent) is -0.191.

With TCTGTCTCTGCATCTTTTGTGA as the sequence, how does the sensor-assay potency score (higher = more potent) read?
Its sensor-assay potency score (higher = more potent) is -0.455.

Which sensor-assay potency score (higher = more potent) does the source give for TCATGAACTCTGTCTCTGCATC here?
The sensor-assay potency score (higher = more potent) was -0.664.

molecular target: CCL26; assay: as above; conditions: shRNA

Which sensor-assay potency score (higher = more potent) does the source give for TATTGGAAGCAGCAGGTCTTGG here?
The sensor-assay potency score (higher = more potent) was -1.48.

With TAGCTTCGCACCCAGGTCCAGG as the sequence, how does the sensor-assay potency score (higher = more potent) read?
Its sensor-assay potency score (higher = more potent) is -1.45.

How did the sensor-assay potency score (higher = more potent) turn out when TTGGTAGTGAATATCACAGCCC was run?
The sensor-assay potency score (higher = more potent) was -0.403.

Which sensor-assay potency score (higher = more potent) does the source give for TTCTTGCCTCTTTTGGTAGTGA here?
The sensor-assay potency score (higher = more potent) was -0.89.

How did the sensor-assay potency score (higher = more potent) turn out when TTGTGGCTGTATTGGAAGCAGC was run?
The sensor-assay potency score (higher = more potent) was -1.27.

With TTTTGGTAGTGAATATCACAGC as the sequence, how does the sensor-assay potency score (higher = more potent) read?
Its sensor-assay potency score (higher = more potent) is -0.793.

With TTGGATATGTCACTCCCACGTG as the sequence, how does the sensor-assay potency score (higher = more potent) read?
The sensor-assay potency score (higher = more potent) was -0.51.

With TCTTTTGGTAGTGAATATCACA as the sequence, how does the sensor-assay potency score (higher = more potent) read?
Its sensor-assay potency score (higher = more potent) is -1.4.

Which sensor-assay potency score (higher = more potent) does the source give for TAGTGAATATCACAGCCCGCTG here?
The sensor-assay potency score (higher = more potent) was -1.27.

Which sensor-assay potency score (higher = more potent) does the source give for TGGATGGGTACAGACTTTCTTG here?
Its sensor-assay potency score (higher = more potent) is -1.49.

molecular target: CCL28; assay: as above; conditions: shRNA

Which sensor-assay potency score (higher = more potent) does the source give for TTCTTCTGCGCTTGACATGAAG here?
The sensor-assay potency score (higher = more potent) was -1.32.

For TTAACAGTATGGTTGTGCGGGC, which sensor-assay potency score (higher = more potent) is on record?
The sensor-assay potency score (higher = more potent) was -0.737.

With TTTTCTTGGCAGCTTGCACTTT as the sequence, how does the sensor-assay potency score (higher = more potent) read?
Its sensor-assay potency score (higher = more potent) is -0.496.

How did the sensor-assay potency score (higher = more potent) turn out when TGATGTGAAACCTCCGTGCAAC was run?
The sensor-assay potency score (higher = more potent) was -1.14.

With ATATGATGTGAAACCTCCGTGC as the sequence, how does the sensor-assay potency score (higher = more potent) read?
The sensor-assay potency score (higher = more potent) was -0.448.

TTTCTTGGCAGCTTGCACTTTC was tested. Which sensor-assay potency score (higher = more potent) did it give?
Its sensor-assay potency score (higher = more potent) is 0.0736.

With TTGCCATGGTGTTTCTTCCTGT as the sequence, how does the sensor-assay potency score (higher = more potent) read?
Its sensor-assay potency score (higher = more potent) is -0.322.

With ACACATATTCACTCTTTCCAGG as the sequence, how does the sensor-assay potency score (higher = more potent) read?
Its sensor-assay potency score (higher = more potent) is -1.19.

How did the sensor-assay potency score (higher = more potent) turn out when AATATGATGTGAAACCTCCGTG was run?
The sensor-assay potency score (higher = more potent) was 0.282.

Which sensor-assay potency score (higher = more potent) does the source give for TTGCACTTTCATCCACTGCTTA here?
Its sensor-assay potency score (higher = more potent) is -0.197.

How did the sensor-assay potency score (higher = more potent) turn out when TGCACTTTCATCCACTGCTTAA was run?
The sensor-assay potency score (higher = more potent) was -1.51.

With TCCTGTGGCAAACATTTCCTTT as the sequence, how does the sensor-assay potency score (higher = more potent) read?
Its sensor-assay potency score (higher = more potent) is -1.54.

molecular target: CCNA1; assay: as above; conditions: shRNA

How did the sensor-assay potency score (higher = more potent) turn out when TTAGCCAGGTTCTCAGTCCTGA was run?
Its sensor-assay potency score (higher = more potent) is -0.236.

Which sensor-assay potency score (higher = more potent) does the source give for TAACAGTTGTCGTTTTGTGTAT here?
Its sensor-assay potency score (higher = more potent) is -0.217.

How did the sensor-assay potency score (higher = more potent) turn out when TAGAACTTTCAGAAGCAAGTGT was run?
Its sensor-assay potency score (higher = more potent) is 0.493.
